Results filed as inconclusive are left out. Active and inactive are the calls of the source. The call rests on the fitted dose curve; in most records, active means well fitted inhibition curve with a large enough effect; inconclusive means small, poorly fitted or top-dose-only effect; inactive means flat fitted curve, though single readings scatter.
Key:
Assay in all cases: qHTS profiling for inhibitors of Plasmodium falciparum proliferation (AID 504749); further: nearly all actives have a fitted effect of over 60% in size
Settings in all cases: P. falciparum in erythrocytes, SYBR Green DNA, 72 h; series mostly up to 28.7 µM
CP211 = test system: CP211
Method in brief: (§1)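 Parasite proliferation within erythrocytes, 72 h exposure. Endpoint: SYBR Green I fluorescence after overnight lysis at room temperature. Controls: 0.29 uM artemisinin, DMSO.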

CP215 = test system: CP215
Method in brief: as §1

CP217 = test system: CP217
Method in brief: as §1

CP237 = test system: CP237
Method in brief: as §1

CP238 = test system: CP238
Method in brief: as §1

CP247 = test system: CP247
Method in brief: as §1

CP250 = test system: CP250
Method in brief: as §1

CP252 = test system: CP252
Method in brief: as §1

CP256 = test system: CP256
Method in brief: as §1

CP260 = test system: CP260
Method in brief: as §1

CP262 = test system: CP262
Method in brief: as §1

CP265 = test system: CP265
Method in brief: as §1

CP266 = test system: CP266
Method in brief: as §1

CP268 = test system: CP268
Method in brief: as §1

CP269 = test system: CP269
Method in brief: as §1

CP286 = test system: CP286
Method in brief: as §1

CP291 = test system: CP291
Method in brief: as §1

CP297 = test system: CP297
Method in brief: as §1

CP305 = test system: CP305
Method in brief: as §1

CP315 = test system: CP315
Method in brief: as §1

Measured: Potency

Cc1cccc(C(=O)O)c1O
inactive: all assays above

Nc1ccc(S(=O)(=O)c2ccc(N)cc2)cc1
inactive: all assays above

COc1ccccc1OC(=O)Oc1ccccc1OC
not listed: CP297
inactive: all other assays above

CN1CCCN=C1COC(=O)C(O)(c1ccccc1)C1CCCCC1 (stereo not given)
not listed: CP291
inactive: all other assays above

COc1ccc(NS(=O)(=O)c2ccc(N)cc2)nn1
inactive: all assays above

CC(N)CCCC(C)(C)O (stereo not given)
inactive: all assays above

O=C(NCN1CCOCC1)c1cnccn1
inactive: all assays above

O=C1c2ccccc2S(=O)(=O)N1CCCCN1CCN(c2ncccn2)CC1
inactive: all assays above

Nc1ccncc1N
inactive: all assays above

O=C(/C=C/c1ccccc1)OCc1ccccc1
inactive: all assays above

Cc1c(C(=O)NCCO)[n+](=O)c2ccccc2n1[O-]
inactive: all assays above

CNc1c2c(nn1C)CCCC2
inactive: all assays above

CC(=O)Oc1cccc(C)c1
inactive: all assays above

O=C(Cn1ccnc1[N+](=O)[O-])NCCO
not listed: CP297
inactive: all other assays above

CC(C)(C)C(=O)OCOC(=O)[C@@H]1N2C(=O)[C@@H](NC(=O)[C@H](N)c3ccccc3)[C@H]2SC1(C)C
inactive: all assays above

CCCOC(=O)c1ccc(N)cc1
inactive: all assays above

COc1ccc(C(=O)NCc2ccc(OCCN(C)C)cc2)cc1OC
not listed: CP291
inactive: all other assays above

NC(=O)NS(=O)(=O)c1ccc(N)cc1
inactive: all assays above

O=c1[nH]c(=O)c2ccccc2o1
not listed: CP247
inactive: all other assays above

Nc1ncnc(Nc2ccccc2)n1
not listed: CP250 | CP262
inactive: all other assays above

Cc1c(NC(C)C)c(=O)n(-c2ccccc2)n1C
not listed: CP266
inactive: all other assays above

O=C(O)c1ccccc1C(=O)Nc1ccc(S(=O)(=O)Nc2nccs2)cc1
not listed: CP260 | CP297
inactive: all other assays above

COc1cc(C(=O)NCCCCCC(=O)O)cc(OC)c1OC
not listed: CP260
inactive: all other assays above

Cn1c([N+](=O)[O-])cnc1COC(N)=O
not listed: CP268
inactive: all other assays above

CCCCCCCCCCCCCCCCN
not listed: CP260 | CP266
inactive: all other assays above

NC(=O)c1ccc([N+](=O)[O-])cc1Cl
not listed: CP260 | CP265
inactive: all other assays above

CC[N+](CC)(CC(=O)Nc1c(C)cccc1C)Cc1ccccc1
not listed: CP262
inactive: all other assays above

O=C(O)CCCc1ccccc1
not listed: CP260 | CP266
inactive: all other assays above

COc1ccc2cc(CCC(C)=O)ccc2c1
not listed: CP262 | CP266
inactive: all other assays above

COc1ccc(C(=O)N2CCN(CC(=O)N3CCOCC3)CC2)cc1
not listed: CP250
inactive: all other assays above

CC(=O)N(CC(O)CO)c1c(I)c(C(=O)NCC(O)CO)c(I)c(C(=O)NCC(O)CO)c1I (stereo not given)
not listed: CP260 | CP265
inactive: all other assays above

Cc1c(N(C)C)c(=O)n(-c2ccccc2)n1C
not listed: CP260 | CP291
inactive: all other assays above

CCN(CC)CCc1nc(-c2ccccc2)no1
not listed: CP260
inactive: all other assays above

CCCCCCCCCCC(CO)CCCCCCCC (stereo not given)
not listed: CP269 | CP305
inactive: all other assays above

CCCCCCCC(=O)OCC(COC(=O)CCCCCCC)OC(=O)CCCCCCC
not listed: CP266
inactive: all other assays above

— PubChem BioAssay (NCATS)
